Source: PubChem BioAssay AID1851 (National Center for Advancing Translational Sciences (NCATS), 2009)
Values joined by “and” are separate entries in the source; they are usually repeats but may differ in a detail not shown here. Equal values may be shown once. Among all 16,000 compounds or so, about 5,700 (36%) were called active. Not shown: some 24% with an inconclusive outcome. The list shows a part of the results. Values without a mark were called inactive. Calls follow the shape of the dose curve; as a rule, active = well fitted curve in the direction sought with a large enough effect; inconclusive = small, poorly fitted or top-dose-only effect, or effect the other way; inactive = no such curve, though single readings can be large or run the other way.

What follows are compounds tested against Cytochrome P450 1A2 (Homo sapiens) (UniProt P05177) (assay: Cytochrome panel assay with activity outcomes). Details: recombinant CYP, pro-luciferin dealkylation, luminescence, p450-cyp1a2; series mostly up to 57.1 µM.
Cytochrome P450 1A2 (Homo sapiens), sequence (P05177 whole entry, looked up): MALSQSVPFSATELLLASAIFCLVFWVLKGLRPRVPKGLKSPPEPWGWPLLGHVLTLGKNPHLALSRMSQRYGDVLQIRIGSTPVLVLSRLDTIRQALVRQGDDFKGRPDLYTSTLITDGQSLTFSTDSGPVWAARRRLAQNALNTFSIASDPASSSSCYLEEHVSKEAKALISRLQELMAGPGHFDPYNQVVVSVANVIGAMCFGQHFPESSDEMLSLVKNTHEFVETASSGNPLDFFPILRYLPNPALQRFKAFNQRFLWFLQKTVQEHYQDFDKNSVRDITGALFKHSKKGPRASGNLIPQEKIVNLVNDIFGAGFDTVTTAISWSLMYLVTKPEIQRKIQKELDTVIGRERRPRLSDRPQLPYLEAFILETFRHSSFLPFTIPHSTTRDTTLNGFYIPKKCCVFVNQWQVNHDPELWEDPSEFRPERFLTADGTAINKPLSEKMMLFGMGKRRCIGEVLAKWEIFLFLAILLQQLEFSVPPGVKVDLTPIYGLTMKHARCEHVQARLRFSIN
% is scaled to controls: 0 for no effect and ±100 for the full control effect.

SMILES | AC50 | activity, negative = inhibition
COc1cccc(-c2[nH]nc3c2C(c2ccc(C)o2)C(C#N)=C(N)O3)c1 (configuration not stated) | 1.58 µM (active) | –
CO[C@H]1COC(=O)C/C=C\[C@H](C)COC(=O)[C@@H](C)NC(=O)C/C=C\[C@@H]1C | – | -2.38% [at 11.4 µM]
Nc1cc(=O)[nH]c(N)n1 | inactive | –
O=C(O)c1cc2cc(Cc3cccnc3)ccc2o1 | inactive | –
CSc1cccc(NC(=O)Nc2ccc(Cl)cc2)c1 | 5.01 µM (active) | –
CN(C)C(=O)c1ccc(-c2ccc3ncnc(Nc4ccc(F)cc4)c3c2)cc1 | 20 µM (active) | –
CCS(=O)(=O)N1CCCC(C(=O)NCCCOC(C)C)C1 (configuration not stated) | inactive | –
CCOC(=O)C1CCCN(C(=O)C2CCN(S(=O)(=O)N3CCC4(CC3)OCCO4)CC2)C1 (configuration not stated) | inactive | –
Cc1cc(C(F)(F)F)n2nc(-c3cnn(C)c3C(F)(F)F)cc2n1 | 1.12 µM (active) | –
O=C(NCc1ccccc1)c1sc(=S)n2c1[nH]c(=O)c1ccccc12 | 8.91 µM (active) | –
COc1ccc2[nH]cc(CCNc3ncncc3-c3ccccc3C(F)(F)F)c2c1 | 10 µM (active) | –
CC1(C)SC(=S)N(Cc2ccc3c(c2)OCO3)C1N(O)C(=O)NC1CCCCC1 (configuration not stated) | inactive | –
Cc1cccn2c(=O)c(C=NCc3ccco3)c(Nc3ccc(SC(F)F)cc3)nc12 | 0.562 µM (active) | –
Nc1ccccc1C(=O)/C=C\c1ccc2c(c1)OCO2 | – | -4.77% [at 11.4 µM]
c1ccc([C@H](CCN2CCCC2)c2ccccn2)cc1 | – | -14.8% [at 11.4 µM]
COc1ccccc1CNc1ncncc1-c1ccc2c(c1)OCO2 | 0.158 µM (active) | –
CO[C@]1(NC(=O)CSCC#N)C(=O)N2C(C(=O)O)=C(CSc3nnnn3C)CS[C@H]21 | inactive | –
Cc1cnc(CNc2ccnc(-c3ccoc3)n2)cn1 | 12.6 µM (active) | –
NS(=O)(=O)c1ccc(N=Nc2nc3[nH]c(=O)[nH]c(=O)c3[nH]2)cc1 | – | -13.4% [at 11.4 µM]
COc1ccc(C(=O)c2cnc3ccccc3c2-c2ccccc2)cc1 | 15.8 µM (active) | –
Cc1ccc(NC(=O)CN2CCC(NC(=O)Cc3ccccc3)CC2)cc1C | inactive | –
COc1ccc(C2CC(C(F)(F)F)n3nc(C(=O)N(C)Cc4cn(C)nc4C)c(Cl)c3N2)cc1 (configuration not stated) | inactive | –
O=C(Nc1cccnc1)c1ccc(COc2cc(Cl)ccc2Cl)o1 | 0.794 µM (active) | –
CCOc1ccc(NC2=NCC(=O)N2Cc2cccs2)cc1 | 22.4 µM (active) | –

SMILES | AC50 | activity, negative = inhibition
CCOC(=O)c1sc2nc(CC(=O)OC)nc(NCc3ccc(F)cc3)c2c1C | 14.1 µM (active) | –
CCN1C(=O)[C@H]2[C@H]3[C@H](O)[C@H](O)C/C(=N/O[C@@H](C)c4cn([C@H]5COC[C@H]5O)nn4)[C@@H]3CC[C@@H]2C1=O | – | -9.43% [at 11.4 µM]
N#CC1=C(SCC(N)=O)NC2=C(C(=O)c3ccccc32)C1c1ccc(Cl)cc1 (configuration not stated) | 0.631 µM (active) | –
c1ccc2cc(NCNc3ccc4ccccc4c3)ccc2c1 | 0.631 µM (active) | –
COc1ccc(Nc2nnc(-c3ccc(N4CCOCC4)c([N+](=O)[O-])c3)c3ccccc23)cc1 | inactive | –
Cc1cc(C)n2c(SCC(=O)N(C)C3CCS(=O)(=O)C3)nnc2n1 (configuration not stated) | inactive | –
COC(=O)c1[nH]c(C)c(/C(O)=C2\C(=O)C(=O)N(CCN(C)C)C2c2cccs2)c1C (configuration not stated) | inactive | –
Cc1ccccc1-c1nccc(NCCN2CCOCC2)n1 | 5.01 µM (active) | –
COc1cc(OC)cc(C(=O)NC(=S)NCCc2ccccc2)c1 | 1.26 µM (active) | –
COC(=O)[C@H](CCSC)NC(=O)C/C=C\[C@@H](C)[C@@H](CO)OC | – | -1.07% [at 11.4 µM]
Cc1cc2ccccn2c1C(=O)c1nc(N2CCOCC2)ncc1Cl | 15.8 µM (active) | –
O=c1cc(N2CCOCC2)oc2c(-c3ccccc3)cccc12 | 1.58 µM (active) and 200 nM (active) | –
COc1ccc2[nH]cc(CCNc3ncncc3-c3ccccc3OC)c2c1 | 2.51 µM (active) | –
NCS(=O)(=O)O | – | -5.62% [at 2.29 µM]
Clc1ccc(-n2nnnc2CN2CCOCC2)cc1 | 7.08 µM (active) | –
Cc1cc(C)n2nc(SCC(=O)N/N=C/c3ccccc3F)nc2n1 | 15.8 µM (active) | –
CC(=O)[C@@H]1[C@@H]2C(=O)N(C3CCCCC3)C(=O)[C@@H]2C2c3ccccc3C=CN21 (some centres not stated) | 15.8 µM (active) | –
Cc1cccc([C@@H]2CN(C)CCc3c2cc(O)c(O)c3Cl)c1 | inactive | –
COc1ccc(C(=O)Nc2ccc(S(=O)(=O)N3CCOCC3)cc2)cc1OC | inactive | –
CCOC(=O)c1cnc(SCCc2ccccc2)nc1N | 25.1 µM (active) | –
CCOC(=O)C1=C(C)N=C2c3ccccc3C(=O)C2C1c1ccc(Cl)cc1 (configuration not stated) | 3.16 µM (active) | –
COc1ccccc1CNc1cc(-c2c(C)noc2C)ncn1 | 5.01 µM (active) | –
Cc1cc(N(CN2CCCC2=O)C(=O)c2ccc(F)cc2)no1 | inactive | –
